# How the values were obtained:
# Assay in all cases: PBM binding z-score (relative to random genomic background probes); higher = stronger binding; sequences stand for … in GC…GCGATTGACAGCGTAGAATGAAGG
# [1] = test system: FXR:RXRa (NR concentration 270 nM, RXRa partner concentration 90 nM)
# In short: (§1)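 Custom Agilent 4×180K protein-binding microarrays carried double-stranded probes. Their 34-nt variable regions held direct-repeat seeds, single-nucleotide variants, half-site ablations and random human genomic background sequences. Arrays were incubated 1 h with ligand-free nuclear receptor dimers in PBS pH 7.4, 2% milk, 0.02% Triton X-100, 1 mM DTT, 0.2 mg/mL BSA and 0.4 mg/ml salmon testes DNA. Antibodies against each partner (one per run) detected binding, and scanned fluorescence was regression-normalized. Binding z-scores use random background probes as reference.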
# [2] = test system: LXRa:RXRa (NR concentration 270 nM, RXRa partner concentration 90 nM)
# In short: as §1
# [3] = test system: LXRa homodimer (NR concentration 270 nM)
# In short: as §1
# [4] = test system: LXRb:RXRa (NR concentration 270 nM, RXRa partner concentration 90 nM)
# In short: as §1
# [5] = test system: LXRb homodimer (NR concentration 270 nM)
# In short: as §1
# [6] = test system: PPARa:RXRa (NR concentration 270 nM, RXRa partner concentration 90 nM)
# In short: as §1
# [7] = test system: PPARg:RXRa (NR concentration 180 nM, RXRa partner concentration 90 nM)
# In short: as §1
# [8] = test system: PPARg:RXRa 270nM:90nM, anti-RXR (NR concentration 270 nM, RXRa partner concentration 90 nM)
# In short: as §1
# [9] = test system: PPARg:RXRa 30nM:10nM, anti-RXR (NR concentration 30 nM, RXRa partner concentration 10 nM)
# In short: as §1
# [10] = test system: PPARg:RXRa 90nM:30nM, anti-RXR (NR concentration 90 nM, RXRa partner concentration 30 nM)
# In short: as §1
# [11] = test system: PPARg:RXRa DBDmut IVT, anti-RXR (DBD mutation: RXRa K156A/R161A, NR concentration 270 nM, RXRa partner concentration 90 nM)
# In short: as §1
# [12] = test system: PPARg:RXRa IVT, anti-PPARg (NR concentration 270 nM, RXRa partner concentration 90 nM)
# In short: as §1
# [13] = test system: PPARg DBDmut:RXRa IVT, anti-PPARg (DBD mutation: PPARg1 K132A/R137A, NR concentration 270 nM, RXRa partner concentration 90 nM)
# In short: as §1
# [14] = test system: PPARg DBDmut IVT, anti-PPARg (DBD mutation: PPARg1 K132A/R137A, NR concentration 270 nM)
# In short: as §1
# [15] = test system: PPARg homodimer (NR concentration 180 nM)
# In short: as §1
# [16] = test system: PXR:RXRa (NR concentration 270 nM, RXRa partner concentration 90 nM)
# In short: as §1
# [17] = test system: PXR homodimer (NR concentration 270 nM)
# In short: as §1
# [18] = test system: RARa:RXR (NR concentration 270 nM, RXRa partner concentration 90 nM)
# In short: as §1
# [19] = test system: RARa homodimer (NR concentration 270 nM)
# In short: as §1
# [20] = test system: RARb:RXRa (NR concentration 270 nM, RXRa partner concentration 90 nM)
# In short: as §1
Sequence,PBM binding z-score [1],PBM binding z-score [2],PBM binding z-score [3],PBM binding z-score [4],PBM binding z-score [5],PBM binding z-score [6],PBM binding z-score [7],PBM binding z-score [8],PBM binding z-score [9],PBM binding z-score [10],PBM binding z-score [11],PBM binding z-score [12],PBM binding z-score [13],PBM binding z-score [14],PBM binding z-score [15],PBM binding z-score [16],PBM binding z-score [17],PBM binding z-score [18],PBM binding z-score [19],PBM binding z-score [20]
CAAACTAAGTCACCGGAAGGTCAAAGTCCGCATG,3.59,3.86,3.92,3.75,1.12,4.07,2.05,2.78,0.812,2.18,2.44,2.88,0.787,1.14,2.8,3.98,1.63,4.43,1.48,3.46
TAGCCTAGGTCATGCGGGGCAGTATAGTGTCGGC,3.99,3.24,0.431,2.23,0.295,3.56,2.18,2.41,0.0404,1.28,1.69,3.02,0.874,-0.0244,0.993,2.16,-0.37,2.61,-0.595,3.75
CTACCAAGGTGAACAAGGTCTTTGATTACTATTC,0.811,0.534,-0.122,1.18,-0.113,1.71,0.626,0.721,0.0464,0.438,2.51,2.75,0.785,0.293,0.597,0.752,0.0854,0.973,0.482,1.72
TCTCCTAGGTCAGTTGGTCAGCTAACGAGCTGCC,1.57,1.17,0.111,1.26,1.43,1.89,0.491,2.47,2.9,2.75,2.85,3.32,1.43,0.66,1.05,0.732,-0.3,0.918,0.238,3.52
ATCTCTAGGTAAAGATACTTCAGTGAATGCAAAT,0.262,0.149,0.0511,0.403,0.44,0.361,0.884,0.723,0.521,0.608,1.8,1.32,1.1,1.13,0.534,0.635,0.252,0.522,0.591,-0.033
ATATGTAGGTTATAGGGTCATTCAGTTTGCGCAT,4.47,4.26,2.22,3.98,1.38,5.36,7.99,7.04,5.54,7.25,7.51,7.16,2.03,1.57,3.17,4.88,8.92,5.18,1.96,3.19
TCTAGTAGATCAACAGGAGGTTAAGAAAGATCGA,0.568,1.07,0.252,0.768,-0.7,1.36,0.296,1.55,2.92,2.01,1.67,0.911,0.0951,-0.146,0.637,0.739,0.18,1.05,0.751,0.445
GGTACGAGGGCAAGTTGATAGCAGAGTTTGATGG,0.998,0.455,-0.268,0.434,-0.129,1.02,0.722,0.456,-0.104,0.235,2.1,1.59,-0.734,-1,0.42,1.06,0.796,0.502,0.101,2.75
TCGAGTAGCTTACCAATGGGGCATTCAGCTTTCT,-0.38,-0.514,-0.884,0.00146,-1.08,-0.152,-0.423,-0.0428,0.616,0.411,1.07,-0.175,-1.01,-0.741,-0.629,-0.456,-1.19,-0.333,-1.4,-0.426
TTACCAAGTTGAAGGTCGTTGATCCCTCTGTAGA,2.26,2.28,0.241,1.56,-0.05,1.59,0.598,2.48,1.36,2.27,0.297,0.442,0.321,-0.391,0.828,1.59,0.298,1.21,0.00913,1.15
TAGCCTAGGTCAGGTCGGGCCAGTATACGCTATA,2.66,1.06,-0.52,0.724,-0.502,1.71,0.639,0.781,-0.544,0.204,0.315,1.69,-0.681,-1.44,0.477,1.51,-0.668,1.25,-1.19,3.24
ACAGACAGGTGATCAAGGTAACTCAGGCTATCAT,0.0446,-0.068,-0.091,-0.153,-0.411,-0.038,0.479,-0.0434,-0.141,-0.12,0.0346,0.406,-0.281,0.238,0.161,-0.179,0.0426,0.35,0.298,0.165
AGTACAGGGTCACTAGGCCAGAGTAGGTACGAAT,5.64,3.74,-0.159,3.25,0.166,5.73,7.54,6.4,2.95,5.23,3.37,5.52,0.92,0.785,2.13,3.07,0.0901,4.21,0.585,4.23
ATCTCTAGGTAACAAGTTTAGTGAAAGAGAGGAC,0.428,0.215,0.326,0.212,0.657,0.577,0.844,1.35,0.486,1.37,3.18,2.92,1.24,1.38,1.04,0.591,0.703,0.429,0.873,0.574
TGTCAAAGTTTAAAGGTAACGTAAGTATCCACAC,1.49,1.72,0.175,1.29,-0.187,2.79,4.23,4.3,1.98,3.41,-0.319,2.73,0.942,1.54,0.899,1.7,0.39,2.12,0.576,2.46

# — the supplement of paper PMC6555819
